# An excerpt weighted towards active compounds, which were near 1.2% of everything screened.
# GC-A act: GC-A (human) enzyme activation; P16066; HEK293 GC-A cells, cGMP TR-FRET, EC30 ANP; 0% at EC30 ANP, 100% saturating ANP; activation, % at 10 µM; hit rate 0.14% among 370,000; AID 1671463; in the data active = activation above about 40%
# PLC-beta3 inh: PLC-beta3 (human) inhibition, primary screen; Q01970; Purified PLC-beta3, fluorogenic substrate, fluorescence; inhibition, % at 12.2 µM; hit rate 0.18% among 370,000;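 also: 0% = median of compound wells on plate and 100% = full blocker control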
# GC-B act: GC-B (human) receptor activation | AID 1920062 | activation, % at 10 µM | P20594 | HEK293-GC-B cells, CNP EC30, cGMP TR-FRET; 0% at EC30 CNP, 100% saturating CNP | hit rate 0.11% among 370,000;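 active = activation at 10 µM reaching about 35% in either raw or pattern-adjusted values, limit read from the data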
# PLC-gamma1 inh: inhibitors of human phospholipase C gamma1; P19174; purified PLC-gamma1, fluorogenic substrate, fluorescence; inhibition, % at 12.2 µM; hit rate 0.84% among 370,000; in the data active = inhibition above about 9.5%
# PLCgamma1 ctr: inhibits human PLC-gamma1 in PLC-beta3 counter-screen | shares compounds with PLC-gamma1 inh | purified PLC-gamma1, fluorogenic substrate, fluorescence | inhibition, % at 12.3 µM | hit rate 3.1% among 3,300 | AID 743258; in the data active = inhibition above about 9.5%
# PLCb3 confirm: confirmation of human PLC-beta3 inhibitors | inhibition, % at 12.3 µM | purified PLC-beta3, fluorogenic substrate fluorescence | hit rate 1% among 3,300 | shares compounds with PLC-gamma1 inh
# * = called active by the depositor; x = no result shown; ! = repeats disagree. Rule as the data show it, unless noted: active = inhibition above about 11%; inactive = the rest.
SMILES,GC-A act,PLC-beta3 inh,GC-B act,PLC-gamma1 inh,PLCgamma1 ctr,PLCb3 confirm
CCOC(=O)CN(C(=O)CNC(=O)c1cccs1)C(C(=O)NC1CCCCC1)c1cccnc1 (stereo not drawn),-4,2,1,7,x,x
CCC(CO)Oc1cc(NCc2ccccc2)c2ncn(C(C)C)c2c1 (stereo not drawn),2,-51,2,-38,x,x
CCc1nnc(NC(=O)c2cc(C)oc2C)s1,3,-3,2,1,x,x
O=S1(=O)CC(N2CCSCC2)CN1Cc1cn(Cc2ccc(C(F)(F)F)cc2)nn1 (stereo not drawn),4,6,2,13*,-3,1
Cc1ccc(S(=O)(=O)Cc2ccc(C(=O)N3CCc4ccccc4C3)o2)cc1,-7,-8,-10,-5,x,x
CN[C@H](C)C(=O)NC[C@H]1O[C@@H](n2ccc(N)nc2=O)[C@H](O)[C@@H]1O,-3,-2,4,0,x,x
CC(C)NC(=O)CCc1nnc(Cc2cccc(C(F)(F)F)c2)o1,-3,-1,-12,-1,x,x
N#Cc1cc([N+](=O)[O-])cnc1Nc1ccccc1,2,12*,1,10*,-2,0
NC(N)=N/N=C(\N=Nc1ccccc1)c1ccc(Cl)cc1,-14,10,-9,10*,4,1
CC(=O)Nc1ccccc1C(=O)C(=O)Nc1ccc(Cl)cc1,0,-4,4,2,x,x
CCOC(=O)c1sc(SC)nc1N,1,-3,5,2,x,x
Cc1noc(C)c1COC(=O)COc1ccc(C#N)cc1,-3,2,-10,1,x,x
COc1ccc(CN=C2NC(=O)CC(C(=O)Nc3cc(C)cc(C)c3)S2)cc1 (stereo not drawn),5,17*,4,9,1,1
COc1cc(/C=N/NC(=O)c2ccc(N)cc2)ccc1OC(=O)c1cccc(C)c1,0,-54,2,-30,x,x
CC(C(=O)O)N1C(=O)/C(=C/C=C/c2ccco2)SC1=S (stereo not drawn),-4,-3,3,37*,20*,-14
CC(C)CCNC(=O)Cn1c(=O)oc2cc(S(=O)(=O)N3CCc4ccccc43)ccc21,0,12*,-1,4,-4,-1
CCn1c(COc2ccccc2C)nnc1SCC(=O)N1CCCCC1,5,1,6,14*,-3,-2
O=C(/C=C/[C@H]1O[C@@H](n2cnc3c(NC(=O)c4ccccc4)ncnc32)[C@H](O)[C@@H]1O)NC1CCCCC1,3,3,-1,1,x,x
COc1ccc(N2CC(C(=O)Nc3cccc(C)n3)CC2=O)cc1 (stereo not drawn),-3,1,-8,10*,-5,-2
Cc1ccc(S(=O)(=O)c2ccc(Cl)cc2)cc1S(=O)(=O)NC(C)C(=O)O (stereo not drawn),5,-2,3,10*,-6,-3
CCOC(=O)c1c(C)[nH]c(C)c1S(=O)(=O)NCCc1ccc(SC)cc1,-1,-3,0,4,x,x
COc1ccc(CNC(=O)c2cccc(S(=O)(=O)N3CCCCC3)c2)cc1OC,-1,-4,1,1,x,x
Cc1ccc(NC(=O)c2cccc(NC3=NC4CS(=O)(=O)CC4S3)c2)cc1 (stereo not drawn),0,2,-7,0,x,x
CCOC(=O)C1(C)CCN1C(=O)c1ccc(C)cc1 (stereo not drawn),2,16*,0,9.8*,-2,2
O=C(Nc1ccccc1-c1nnn(CC(=O)N2CCCc3ccccc32)n1)c1ccc(Cl)cc1,-2,2,-7,1,x,x
SMILES,GC-A act,PLC-beta3 inh,GC-B act,PLC-gamma1 inh,PLCgamma1 ctr,PLCb3 confirm
CC1CC(C)CN(C(=O)c2ccc(CSc3nc4ccncc4[nH]3)cc2)C1 (stereo not drawn),-1,14*,7,9,-10,-4
CCCN1CCC(=O)N(CCSc2ccccc2)CC1,-2,2,4,2,x,x
CCOC(=O)c1c(C)nc(C)c(C(=O)OCC)c1-c1ccc(Br)cc1,-7,6,-3,12*,-5,-2
O=C(Nc1cc2c(cc1[N+](=O)[O-])OCCO2)c1cccnc1,0,7,-1,10*,-3,-1
CC(C)n1nc(C(=O)NCc2ccc3c(c2)OCO3)c2ccccc2c1=O,4,2,0,-1,x,x
O=C(CCNc1cc(Cl)cc(Cl)c1)c1cccs1,2,5,-4,13*,11*,4
NC(=O)COC(=O)CCCc1nc2ccccc2s1,5,11*,-1,12*,-8,-4
CCCCNc1c(-c2cccc(-c3cc(C(C)=O)cs3)c2)nc2ccc(C)cn12,15,2,17,9.7*,-5,-11
Cc1cccc[n+]1CC(=O)Nc1ccc([N+](=O)[O-])cc1Cl,6,7,-1,14*,-3,0
C=C(C)[C@@H]1CC[C@]2(C(=O)O)CC[C@]3(C)C(CCC4[C@@]5(C)CC[C@H](O)C(C)(C)C5CC[C@]43C)C12 (stereo partly drawn),-9,7,-6,9.5*,-3,-1
Cc1ccc(/C=N/n2c(-c3ccco3)n[nH]c2=S)s1,2,1,-2,11*,-12,-9
O=C(Nc1cccc(Cl)c1)C1C2CCC3C(CCC21)C3(Cl)Cl (stereo not drawn),5,5,-3,0,x,x
CCCc1cc(=O)oc2cc(C)cc(OC(C)C(=O)NCC3CCC(C(=O)O)CC3)c12 (stereo not drawn),5,-256,-4,-213,x,x
O=C(Cc1ccc(F)cc1)N1CCC2(CC1)NCCc1[nH]cnc12,0,-4,-1,2,x,x
COc1cc2c(cc1OC)C(C(=O)NCC1COc3ccccc3O1)C(c1cccnc1)N(C)C2=O (stereo not drawn),5,-4,2,-1,x,x
CCc1nc2c(OCCC3CCCCC3)cccn2c1N(C)C(=O)c1ccc(C)cc1,-6,3,0,10*,4,3
COC(=O)[C@H]1C[C@@]2(N3CCCCC3)c3ccccc3N[C@H]2N1S(=O)(=O)c1ccc([N+](=O)[O-])cc1,-7,4,-6,4,x,x
Cc1cc(C)n(CCOc2nonc2N)n1,-5,12*,2,11*,-3,0
Cc1ccc(Cn2cccc2C2=NC(C)CO2)cc1 (stereo not drawn),-3,10,-5,11*,0,-8
Cc1cc(C)nc(SCc2nnc(SCC(=O)Nc3c(C)cccc3C)o2)n1,-12,8,-2,11*,-6,-2
CC1=C(C(=O)Nc2ccccc2C(=O)NC2CCC(C)CC2)SCCO1 (stereo not drawn),5,-9,0,2,x,x
Cc1ccsc1/C=c1\sc2ncnn2c1=O,18,-5,1,-6,x,x
CCn1c(N2CCC(C)CC2)nc2c1c(=O)n(C)c(=O)n2C,5,-2,1,12*,0,1
c1ccc(CN2CCOCCOCCOCC2)cc1,-1,4,0,3,x,x
COc1ccc(OC)c(NC(=O)CC2SC(=Nc3ccc(F)cc3)N(CCC3=CCCCC3)C2=O)c1 (stereo not drawn),-2,4,2,11*,1,-4
COCCCNC(=O)C[C@H]1C[C@@]2(C(=O)OC)C(=C[C@H](C(C)C)O[C@@H]2C2CC2)N(Cc2ccc(Cl)cc2Cl)C1=O,-20,5,-17,10*,2,-8

# From PubChem BioAssay
